According to PubChem BioAssay (NCATS):
The source made the active and inactive calls. Unless noted, calls come from the whole dose curve.

Biological target: Glucocorticoid receptor (Homo sapiens) (UniProt P04150)
Test: GR-GFP Redistribution (AID 450;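 active = compounds whose dose series gives a full or clear partial fitted curve of increased nuclear translocation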)
Details: U2OS GR-GFP nuclear translocation, laser cytometry, 2 h
Potency is the fitted concentration of half-maximal effect.

Glucocorticoid receptor (Homo sapiens), sequence (P04150 whole entry, looked up): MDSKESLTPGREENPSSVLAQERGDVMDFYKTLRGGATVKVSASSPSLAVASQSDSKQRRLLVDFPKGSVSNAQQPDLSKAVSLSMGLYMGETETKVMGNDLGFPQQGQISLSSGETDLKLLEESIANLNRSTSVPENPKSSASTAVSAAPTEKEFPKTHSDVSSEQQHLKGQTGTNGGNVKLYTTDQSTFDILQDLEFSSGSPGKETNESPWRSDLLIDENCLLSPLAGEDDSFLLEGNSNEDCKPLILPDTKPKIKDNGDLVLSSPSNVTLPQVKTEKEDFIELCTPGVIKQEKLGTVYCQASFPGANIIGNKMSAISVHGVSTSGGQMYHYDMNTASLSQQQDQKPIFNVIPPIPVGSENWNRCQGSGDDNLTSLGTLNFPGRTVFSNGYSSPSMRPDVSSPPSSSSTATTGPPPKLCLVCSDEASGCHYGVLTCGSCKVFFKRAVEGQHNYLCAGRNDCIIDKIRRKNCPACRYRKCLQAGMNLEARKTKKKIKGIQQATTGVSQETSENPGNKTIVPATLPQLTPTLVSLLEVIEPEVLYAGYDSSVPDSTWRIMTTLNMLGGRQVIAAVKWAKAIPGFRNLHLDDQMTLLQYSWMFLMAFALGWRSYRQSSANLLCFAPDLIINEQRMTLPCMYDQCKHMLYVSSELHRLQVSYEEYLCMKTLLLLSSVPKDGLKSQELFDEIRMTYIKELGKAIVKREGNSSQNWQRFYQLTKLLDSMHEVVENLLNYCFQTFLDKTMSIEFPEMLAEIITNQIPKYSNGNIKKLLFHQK

Potency, inactive:
COCCn1c(=O)c(CCc2ccccc2)nc2cnc(Oc3cccc(Cl)c3)nc21 > 9.22 µM
Cc1c(S(=O)(=O)O)ccc(N=Nc2c(O)c(C(=O)O)cc3ccccc23)c1Cl > 46 µM
Cc1ccc(N=Nc2c(O)c3ccccc3[nH]c2=O)c(S(=O)(=O)N(C)C)c1 > 46 µM
O=[N+]([O-])c1ccc(S(=O)(=O)Cc2ccccc2)c2nonc12 > 46 µM
Cn1c(=S)c2[nH]c(SCCCc3ccccc3)nc2n(C)c1=O > 46 µM
C[C@]12CC[C@H]3c4ccc(O)cc4CC[C@@H]3[C@H]1CC[C@@H]2OC(=O)CCc1ccccc1 > 46 µM
Nc1nc(Sc2ccc([N+](=O)[O-])c3nonc23)c2[nH]cnc2n1 > 46 µM
CN(C)CCCn1c2c3ccccc3ccc2c2oc(=O)c3ccccc3c21 > 46 µM
CC(C)[C@H](Sc1nc(N)nc2nc[nH]c12)C(=O)O > 46 µM

Biological target: Glucocorticoid receptor (Homo sapiens) (UniProt P04150)
Test: GR-EFC Redistribution (AID 451)
Details: CHO-K1 GR-EFC translocation, beta-gal luminescence, 2 h
Summary of the method: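 CHO-K1 cells stably expressing nuclear-localized β-gal enzyme acceptor and GR fused C-terminally to the enzyme donor fragment; ligand-driven nuclear translocation restores β-gal by complementation. Compounds titrated up to 46 uM final, 2 h at 37 °C; luminescence read.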

Potency, inactive:
CN(C)CCCN1c2ccccc2Sc2ccc3ccccc3c21 > 9.22 µM
ClC(=Nc1cccc2ccccc12)N(c1ccccc1)c1ccccc1 > 9.22 µM
O=C(c1ccncc1)N1CCC2(CCCN(c3cccc(-c4ccccc4)c3)C2)CC1 > 46 µM
Cc1ccc(-c2nc(-c3nccc4ccccc34)oc2-c2ccccc2)cc1 > 9.22 µM
COc1ccc2c(c1)N(CC[C@H]1CCCCN1C)c1ccccc1S2 > 9.22 µM
COc1ccc(Oc2ncc3nc(CCc4ccccc4)c(=O)n(C4CC4)c3n2)cc1 > 46 µM
Cc1nnc(S(=O)(=O)c2ccc(N=Nc3c(N)nc(N)nc3N)cc2)s1 > 9.22 µM
COc1ccc2c(=O)cc(-c3ccncc3)oc2c1OC > 9.22 µM
COc1cccc2c1[C@H](CO)N1[C@H](C#N)[C@@H]3C[C@H](C(=O)O)[C@@H]([C@@H]1C2)N3C > 9.22 µM
CN(C)CCCN1c2ccc3ccccc3c2Sc2cccc(Cl)c21 > 9.22 µM
COc1cccc(Nc2ncc3ncc(=O)n(C4CC4)c3n2)c1 > 46 µM
CN(C)CCCN1c2ccc(O)cc2Sc2ccc(Cl)cc21 > 9.22 µM
C=C(C)COc1ccc2c(c1)CCC1C2CC[C@]2(C)C(=O)/C(=N/O)CC12 (some centres undefined) > 9.22 µM
CCCCNN > 9.22 µM
CC(CC(=O)O)(CC(=O)O)c1ccccc1 > 9.22 µM
OC[C@@H]1O[C@@H](N2CCN([C@@H]3O[C@@H](CO)[C@@H](O)[C@H](O)[C@H]3O)CC2)[C@@H](O)[C@H](O)[C@H]1O > 9.22 µM
O=C1c2ccccc2C(O)(O)[C@@]1(O)[C@]1(O)C(=O)c2ccccc2C1(O)O > 9.22 µM
c1ccc2cc(NCNc3ccc4ccccc4c3)ccc2c1 > 9.22 µM
N#Cc1c(NC(=O)C(F)(F)F)sc2c3c(=O)c4ccccc4c(=O)c=3oc3ccccc3c12 > 9.22 µM
NCCSCCC(=O)O > 9.22 µM
O=C1Oc2ccccc2C(=O)/C1=C\N1C(=O)N/C(=C\c2ccccc2O)C1=O > 9.22 µM
CC(=O)Nc1ccc(Cc2ccc3[nH]c(=O)cc(C)c3c2)cc1 > 9.22 µM
Cc1cccc(CNc2ncnc3ccc(-c4ccc(C(=O)N(C)C)cc4)cc23)c1 > 46 µM
COc1ccc2nc3cc(Cl)ccc3c(Nc3ccc(O)c(CN4CCN(C)CC4)c3)c2c1 > 9.22 µM
C[C@@H]1CCCN(C[C@@H](O)CN2CCCc3ccccc32)C1 > 9.22 µM
C[N+](C)([O-])CCC=C1c2ccccc2CCc2ccccc21 > 9.22 µM
Cc1cc(Cl)nc(NC(=O)CSc2ccc(Cl)cc2)n1 > 9.22 µM
CSc1ccc2c(c1)N(CCCN(C)C)c1ccccc1S2 > 9.22 µM
C[C@@]12CC[C@@H]3[C@@H](CC[C@H]4C[C@@H](O)CC[C@]43C)[C@H]1CC[C@@H]2c1cc(C(F)(F)F)n[nH]1 > 9.22 µM
CC(=O)O[C@H]1CC[C@@]2(C)C(=CC[C@@H]3[C@@H]4CC[C@H](c5cc(C(F)(F)F)n(C(C)=O)n5)[C@]4(C)CC[C@@H]32)C1 > 9.22 µM
O=C1C(Cl)=C(Sc2nnc3c4ccccc4c4ccccc4c3n2)C(=O)c2ccccc21 > 9.22 µM
COCCn1c(=O)c(CCc2ccccc2)nc2cnc(Oc3cccc(Cl)c3)nc21 > 46 µM
Cc1c(S(=O)(=O)O)ccc(N=Nc2c(O)c(C(=O)O)cc3ccccc23)c1Cl > 9.22 µM
Cc1ccc(N=Nc2c(O)c3ccccc3[nH]c2=O)c(S(=O)(=O)N(C)C)c1 > 9.22 µM
O=[N+]([O-])c1ccc(S(=O)(=O)Cc2ccccc2)c2nonc12 > 9.22 µM
Cn1c(=S)c2[nH]c(SCCCc3ccccc3)nc2n(C)c1=O > 9.22 µM
C[C@]12CC[C@H]3c4ccc(O)cc4CC[C@@H]3[C@H]1CC[C@@H]2OC(=O)CCc1ccccc1 > 9.22 µM
Nc1nc(Sc2ccc([N+](=O)[O-])c3nonc23)c2[nH]cnc2n1 > 9.22 µM
CN(C)CCCn1c2c3ccccc3ccc2c2oc(=O)c3ccccc3c21 > 9.22 µM
CC(C)[C@H](Sc1nc(N)nc2nc[nH]c12)C(=O)O > 9.22 µM
